Screening results deposited in PubChem BioAssay by National Center for Advancing Translational Sciences (NCATS).
D2 ag-1 – HTS Assay for Allosteric Agonists of the Human D2 Dopamine Receptor: Primary Screen for Agonists; activation, % at 2 µM; D(2) dopamine receptor (Homo sapiens), P14416; 340,000 compounds, 0.53% hits; HEK293 T-REx D2 cells, calcium flux agonist mode;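 active = activation over 3 SD above normal in the single-dose calcium agonist read, cut at about 30% in these data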; also: 0% is about no effect
Target sequence (P14416 whole entry, looked up): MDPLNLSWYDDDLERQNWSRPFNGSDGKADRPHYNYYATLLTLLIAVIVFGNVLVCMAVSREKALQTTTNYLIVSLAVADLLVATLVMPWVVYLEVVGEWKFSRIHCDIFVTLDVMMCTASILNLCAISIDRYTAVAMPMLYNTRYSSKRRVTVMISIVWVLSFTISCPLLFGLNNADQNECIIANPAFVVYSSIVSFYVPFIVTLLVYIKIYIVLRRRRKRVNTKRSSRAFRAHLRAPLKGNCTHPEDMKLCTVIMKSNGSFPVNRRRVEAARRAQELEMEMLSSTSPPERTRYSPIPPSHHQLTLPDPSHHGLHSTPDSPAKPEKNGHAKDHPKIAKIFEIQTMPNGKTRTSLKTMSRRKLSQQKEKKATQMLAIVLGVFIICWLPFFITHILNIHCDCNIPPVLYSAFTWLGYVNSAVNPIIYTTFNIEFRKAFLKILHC
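Agonism is scored from calcium flux in a force-coupled, inducible HEK293 cell line expressing D2, read kinetically for 180 s after compound addition against dopamine controls.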
D2 PAM-1 – Beta-Arrestin HTS for Positive Allosteric Modulators of the Human D2 Dopamine Receptor: Potentiators. D(2) dopamine receptor (Homo sapiens), P14416. DiscoveRx D2 beta-arrestin cells, luminescence, 90 min; 100% = 57 uM dopamine signal. potentiation, % (concentration not given with the values). 360,000 compounds, 0.23% hits. AID 624464, 2012; in the data active = potentiation above about 50%; inconclusive = mostly about 30% to 49%
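PathHunter beta-arrestin assay in DiscoveRx D2 cells. Compounds were added with an EC20 of dopamine (50 nM final) for 90 min at 37 deg C. Luminescence was read 1 h after detection reagent, with 57 uM dopamine as the EC100 control.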
D2 antag – HTS Assay for Allosteric Antagonists of the Human D2 Dopamine Receptor: Primary Screen for Antagonists; D(2) dopamine receptor (Homo sapiens), P14416; HEK293 TREx D2 cells, calcium flux, dopamine EC80; inhibition, % at 10 µM; 340,000 compounds, 2% hits; AID 485344, 2010; in the data active = inhibition above about 30%; inactive = below that, where a call was filed; also: 0% is about no effect
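Measurement of antagonist activity uses fluorescent calcium dye in inducible HEK293 T-REx D2 cells: 10 s baseline, compound addition with 180 s read, EC80 dopamine addition with a further 180 s read.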
Anesthetic bind – qHTS Assay for Identification of Novel General Anesthetics | 350,000 compounds, 0.074% hits | AID 485281, 2010 | Ferritin light chain (Equus caballus), P02791 | apoferritin/1-aminoanthracene competitive binding, fluorescence | Potency, µM (highest dose often 77.5 µM), for the others: at the highest dose activity change, negative = displacement, hits mostly inhibitors; active = well fitted inhibition curve with a large enough effect; inconclusive = small, poorly fitted or top-dose-only effect; inactive = no such curve, though single readings can be large or run the other way; also: potency is read from the fitted curve at half-maximal effect; % is scaled to controls: 0 for no effect and ±100 for the full control effect; nearly all actives have a fitted effect of over 20% in size
Target sequence (P02791 2-175 limits assumed): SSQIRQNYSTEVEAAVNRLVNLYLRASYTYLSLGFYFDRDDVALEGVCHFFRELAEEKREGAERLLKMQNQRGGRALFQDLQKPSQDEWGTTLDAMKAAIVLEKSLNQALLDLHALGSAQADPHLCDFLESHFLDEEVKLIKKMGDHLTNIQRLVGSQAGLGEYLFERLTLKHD
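Apoferritin-based anesthetic binding model; compound displacement of fluorescent 1-AMA measured as endpoint fluorescence after 10 minutes at room temperature, scaled to free-ligand and complex controls.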
D2 PAM-2 – HTS Assay for Positive Allosteric Modulators of the Human D2 Dopamine Receptor: Primary Screen for Potentiators. D(2) dopamine receptor (Homo sapiens), P14416. HEK293 T-REx D2, calcium flux, EC20 dopamine potentiation. potentiation, % at 10 µM. 340,000 compounds, 0.34% hits;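 active = potentiation over 3 SD above the plate norm, cut at about 30% in these data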; also: 0% is about no effect
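Potentiation of an EC20 dopamine calcium response is measured in a force-coupled, tetracycline-inducible Hek293 Trex D2 line. Compound-only kinetic reads over 180 s flag agonists before dopamine addition.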
D2 ag-2 – Beta-Arrestin HTS for Positive Allosteric Modulators of the Human D2 Dopamine Receptor: Agonists; D(2) dopamine receptor (Homo sapiens), P14416; DiscoveRx PathHunter D2 beta-arrestin, luminescence, 90 min; 100% = 57 uM dopamine signal; activation, % (no concentration beside the values); 360,000 compounds, 0.084% hits; AID 624465, 2012; in the data active = activation above about 40%; inconclusive = between about 15% and that limit
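DiscoveRx PathHunter D2 beta-arrestin cells (2,100/well) attached overnight, then compound-stimulated 90 min at 37 C in HBSS/10 mM HEPES/0.1% Tween-20 buffer; beta-galactosidase complementation read by luminescence after 1 h at ambient temperature. Dopamine 57 uM final (EC100) as control.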
An asterisk follows results filed as active. Only some compounds are listed: those with a hit (about 2.5% of all), similar ones and a draw of the others.

For COCCCNC(=O)CNC(=O)c1nn(-c2ccc(OC)c(Cl)c2)c(=O)c2ccccc12 the results were D2 ag-1 0, D2 PAM-1 -3, D2 antag 50*, Anesthetic bind -8%, D2 PAM-2 -2 and D2 ag-2 3.
CN(CCCNC(=O)C1CCC(=O)N1Cc1ccccc1Cl)c1ccccc1 (stereo unspecified) was read as D2 ag-1 0, D2 PAM-1 -5, D2 antag 10, Anesthetic bind -8%, D2 PAM-2 -5 and D2 ag-2 0.
Screening Cc1ccc(C(C(=O)NC2CCCCC2)N(Cc2ccco2)C(=O)Cc2c[nH]c3ccccc23)o1 (stereo unspecified) returned D2 ag-1 -1, D2 PAM-1 0, D2 antag 36*, Anesthetic bind -1%, D2 PAM-2 -5 and D2 ag-2 -4.
`O=C(O)CC(NC(=O)C12CC3CC(CC(C3)C1)C2)c1cccc([N+](=O)[O-])c1` (stereo unspecified) gave D2 ag-1 0, D2 PAM-1 -5, D2 antag 9, Anesthetic bind -12%, D2 PAM-2 5 and D2 ag-2 -1.
CC(=O)c1sc(N/N=C\c2cccc(Br)c2)nc1C was read as D2 ag-1 2, D2 PAM-1 92*, D2 antag -19, Anesthetic bind -1%, D2 PAM-2 7 and D2 ag-2 inconclusive.
For CCOC(=O)c1cc2c(c(CSc3nc4ccccc4c(=O)n3Cc3ccco3)c1)OCOC2 the results were D2 ag-1 1, D2 PAM-1 -2, D2 antag 31*, Anesthetic bind -4%, D2 PAM-2 0 and D2 ag-2 -3.
For CCN(C(=O)CSc1nc2ccc(O)cc2c(=O)n1-c1ccc(OC)c(OC)c1)C1CCS(=O)(=O)C1 (stereo unspecified) the results were D2 ag-1 -1, D2 PAM-1 -70, D2 antag 43*, D2 PAM-2 9 and D2 ag-2 -1.
`Cc1cccc(C)c1NC(=S)N/N=C/c1ccc(C(=O)O)cc1` gave D2 ag-1 0, D2 PAM-1 1, D2 antag 36*, Anesthetic bind 1%, D2 PAM-2 -1 and D2 ag-2 -1.
For CCCn1nnnc1NCc1ccc(F)cc1 the results were D2 ag-1 0, D2 PAM-1 -2, D2 antag -4, Anesthetic bind -7%, D2 PAM-2 -10 and D2 ag-2 -3.
Screening Cc1ccc(Cn2nnc3c(=O)[nH]c(C4CCCN(S(=O)(=O)c5ccc(F)cc5)C4)nc32)cc1 (stereo unspecified) returned D2 ag-1 0, D2 PAM-1 -4, D2 antag -19, Anesthetic bind -2% and D2 ag-2 -2.
For CC(OCCN1CCCC1)(c1ccc(F)cc1)c1ccc(F)cc1 the results were D2 ag-1 1, D2 PAM-1 -11, D2 antag 73*, Anesthetic bind -5%, D2 PAM-2 -24 and D2 ag-2 -11.
Screening CN(C)c1ccc(/C=C2/C[N+](C)(C)C/C(=C/c3ccc(N(C)C)cc3)C2=O)cc1 returned D2 PAM-1 -38 and D2 ag-2 -13.
For COc1ccc(-c2c(-c3cc(OC)cc(OC)c3)n(C)c3ccc(Br)cc23)cc1 the results were D2 ag-1 0, D2 PAM-1 -2, D2 antag 7, D2 PAM-2 10 and D2 ag-2 -3.
Screening CCCCC(=O)OCc1nc2ccccc2s1 returned D2 ag-1 0, D2 PAM-1 -23, D2 antag -9, Anesthetic bind -10%, D2 PAM-2 42* and D2 ag-2 -11.
COc1ccccc1-c1oc2ccccc2c1C#CCO was read as D2 PAM-1 -5 and D2 ag-2 -6.
Screening COc1ccc2ccc3c(c2c1)N=CC1(O3)N(C)c2ccccc2C1(C)C (stereo unspecified) returned D2 ag-1 1, D2 PAM-1 71*, D2 antag 2, Anesthetic bind 0%, D2 PAM-2 9 and D2 ag-2 13.
`COc1ccc(C)cc1S(=O)(=O)NC1CCCCCC1` gave D2 ag-1 1, D2 PAM-1 7, D2 antag 0, Anesthetic bind -23%, D2 PAM-2 -2 and D2 ag-2 1.
Screening COc1ccc2c(c1)CCC/C2=N\NC(=O)c1ccoc1C returned D2 ag-1 -3, D2 PAM-1 -26, D2 antag 38*, Anesthetic bind -9%, D2 PAM-2 -2 and D2 ag-2 -2.
`O=C(Nc1ccc(F)c(Cl)c1)NC1CC1` gave D2 ag-1 0, D2 PAM-1 0, D2 antag -26, Anesthetic bind -4%, D2 PAM-2 -3 and D2 ag-2 -4.
Cc1ccc(CN2CCN(Cc3ccc(C)s3)CC2CCO)cc1 (stereo unspecified) was read as D2 ag-1 1, D2 PAM-1 -2, D2 antag 69*, Anesthetic bind -9%, D2 PAM-2 -23 and D2 ag-2 -3.
Screening CCN(CC)S(=O)(=O)c1cccc(C(=O)NCC2(N3CCOCC3)CCCCC2)c1 returned D2 ag-1 0, D2 PAM-1 -2, D2 antag 39*, D2 PAM-2 3 and D2 ag-2 -4.
Screening CC(=O)Nc1ccc(C(=O)NNC(=O)c2cccc(C)c2)cc1 returned D2 PAM-1 -1, Anesthetic bind -4% and D2 ag-2 7.
`O=C(COc1ccc(F)cc1)N(Cc1cccc(Br)c1)C1CCS(=O)(=O)C1` (stereo unspecified) gave D2 ag-1 0, D2 PAM-1 -2, D2 antag 15, Anesthetic bind inconclusive, D2 PAM-2 6 and D2 ag-2 -1.
For CN(C)c1ccc(/C=C/C(=O)c2cccc(Br)c2)cc1 the results were D2 ag-1 113*, D2 PAM-1 -6, D2 antag 2, Anesthetic bind -14%, D2 PAM-2 -3 and D2 ag-2 2.
